Source: PubChem BioAssay
MCF10A rerep: inducers of DNA re-replication in MCF 10A breast cells; Potency, µM (highest dose often 46.1 µM), without a hit: at the top dose activity, positive = re-replication, actives largely listed as activators; MCF 10A DNA re-replication, Hoechst nuclear intensity, 48 h; hit rate 2.9% among 350,000; AID 624296; further: potency means the concentration at half of the fitted maximal effect; % of control where 0% means no effect; nearly all actives have a fitted effect of over 50% in size
SW480 rereplic: DNA re-replication induction in SW480 cells. SW480 DNA re-replication, Hoechst DNA content imaging, 48 h. Potency, µM (doses to about 46.1 µM), without a hit: top-dose re-replication activation, most hits filed as activators. hit rate 1.8% among 340,000. AID 624297; further: potency means the concentration at half of the fitted maximal effect; % of control where 0% means no effect; nearly all actives have a fitted effect of over 55% in size
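Image-based DNA-content assay: after two days of treatment, nuclei were labelled with the DNA dye Hoechst and imaged, and hits were compounds raising the count of nuclei showing high fluorescence intensity.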
KB-3-1 tox: kills parental KB-3-1 adenocarcinoma cells; KB-3-1 viability, CellTiter-Glo ATP luminescence, 72 h; Potency, µM (series often up to 46.1 µM), actives largely listed as cytotoxic; hit rate 1.4% among 400,000; AID 1347075; further: potency means the concentration at half of the fitted maximal effect; on the % scale 0 is the no-effect control and ±100 the full control effect; nearly all actives have a fitted effect of over 60% in size
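Luminescent ATP read-out (CellTiter-Glo) measures survival of drug-naive KB-3-1 cells after 72 h compound exposure at 37 °C. Titration series was screened from lowest to highest concentration, with DMSO vehicle plates as background controls.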
KB-V1 MDR tox: KB-V1 MDR subline cytotoxicity; KB-V1 MDR cells viability, CellTiter-Glo, 72 h; Potency, µM (series often up to 46.1 µM), usual class: cytotoxic; hit rate 3.4% among 400,000; further: potency means the concentration at half of the fitted maximal effect; on the % scale 0 is the no-effect control and ±100 the full control effect; nearly all actives have a fitted effect of over 60% in size
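KB-V1 MDR subline cells in DMEM (phenol-red free, 10% FBS) exposed to compounds in qHTS concentration series for 72 h at 37 degrees C. Viability read by CellTiter-Glo luminescence; concentration-effect curves fitted after normalization and correction.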
IL1B secr inh: inhibitors of inflammasome signaling (IL-1 beta secretion) | THP-1 LPS/ATP IL-1B secretion, AlphaLISA, 16 h; active compounds read low | activity change, % at 57.5 µM | hit rate 4.7% among 360,000; in the data active means activity change below about -50%; inconclusive means mostly about -30% to -49%; further: on the % scale 0 is the no-effect control and ±100 the full control effect
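Secreted IL-1B measured by AlphaLISA bead assay after 16 h compound exposure of THP-1 cells; compounds (final up to 57.5 uM) added 1 h before LPS (250 ng/mL) and ATP (1.25 mM) stimulation; lower signal means less secretion.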
Numbers without * were called inactive; i = inactive; ? = inconclusive; nt = no result given; ! = not confirmed by another sample. Sampled rows, rich in hits. Any-hit rate of the full collection: about 9.9%. Unless noted, the call rests on the fitted dose curve; in most records, active means well fitted curve in the direction sought with a large enough effect; inconclusive means small, poorly fitted or top-dose-only effect, or another doubt; inactive means no such curve, though single readings can be large; an effect the other way counts as inactive or inconclusive.

SMILES	MCF10A rerep	SW480 rereplic	KB-3-1 tox	KB-V1 MDR tox	IL1B secr inh
Cc1nn(Cc2cccc(C(=O)O)c2)c(C)c1[N+](=O)[O-]	-1%	-6%	i	?	29
Cc1cc(Br)ccc1NC(=O)c1ccccc1-c1ccccc1	-2%	27%	i	13µM*	?
COC(=O)c1sccc1S(=O)(=O)N(CC(=O)NCc1ccc(C)cc1)c1ccc(C)cc1	nt	nt	i	i	nt
CCOC(=O)c1c(NC(=O)CN2C(=O)NC(C)(c3ccccc3)C2=O)sc(C)c1C (stereo not drawn)	10µM*	?	16µM*	16µM*	-2
CCN(CC)c1ccc(/C=N/n2c(C)nc3ccccc3c2=O)cc1	?	1%	i	?	-29
COc1ccccc1NC(=O)c1cc2ccccc2o/c1=N\O	8%	1%	i	2.6µM*	-18
Cc1ccc(-n2nc(C)c(C(=O)NCCCN3CCN(c4ccc(F)cc4)CC3)c2-n2cccc2)cc1	nt	nt	15µM*	16µM*	nt
CC(C)C1OC2(C)OC(=N)C1(C#N)C(C#N)(C#N)C2c1ccccc1 (stereo not drawn)	-6%	3%	i	i	16
Cn1nnc2c(N3CCN(c4cccc(Cl)c4)CC3)ncnc21	nt	nt	i	i	nt
O=C(CSc1nc2ccccc2s1)CSc1nc2ccccc2s1	3%	-4%	i	i	30
CCOc1ccc(-c2cncc3nccn23)cc1	nt	nt	i	i	-52*
C[N+]1(CC(=O)c2ccccc2)CCc2ccccc2C1 (stereo not drawn)	nt	nt	i	i	nt
Cc1oc(-c2cccs2)nc1CN1CCN(CCC(C)C)C(CCO)C1 (stereo not drawn)	23µM*	?	i	i	10
CCC(=O)NC(c1ccc(OC)c(OC)c1)c1cc(Cl)c2cccnc2c1O (stereo not drawn)	?	?	3.3µM*!	?	-5
O=C(Nc1cccc(F)c1)/C(=C/c1ccco1)NC(=O)c1ccco1	-1%	-6%	i	i	7
COc1cc2[nH]c3c(=O)n4c(nc3c2cc1OC)SCCC4	-13%	?	?	?	-61*
CN(c1ccc(C(=O)N2CCCCCC2)cc1)S(=O)(=O)c1ccc(Cl)cc1	2%	1%	i	23µM*	0
COC(=O)Nc1ccc(SCC(=O)c2cccc([N+](=O)[O-])c2)cc1	23µM*	?	i	i	-19
O=C(Nc1ccc(CN2CCOCC2)cc1)c1ccc(Br)o1	2%	?	i	i	-7
O=c1cc(N2CCCCC2)c(-c2ccccc2)nn1Cc1c(Cl)cccc1Cl	21µM*	19%	?	?	-67*
Cc1noc(C)c1COc1cccc(C(=O)Nc2ccc(Br)cc2F)c1	5.8µM*	15µM*	6.5µM*	2.9µM*	-1
CS(=O)(=O)N1CCN(c2nnc(-c3ccccc3)c3ccccc23)CC1	1%	-1%	i	i	-61*
CC(C)(C)NC(=O)C1(C)CCC(=O)N1C1CC1 (stereo not drawn)	nt	nt	i	i	15
CCc1nc2ccc(C(=O)N3CCN(C)CC3)cn2c1N(CCC(C)C)CCN(C)C	nt	nt	i	i	-5
COc1ccc2nc(N=Nc3ccc(N(C)C)cc3)sc2c1	-1%	2%	13µM*	?	-10
SMILES	MCF10A rerep	SW480 rereplic	KB-3-1 tox	KB-V1 MDR tox	IL1B secr inh
S=C(NCc1ccco1)Nc1ccc(Oc2ccc(Cl)cc2)cc1	7.3µM*	11%	i	i	-91*
O=S1(=O)C=C(Sc2nc3ccccc3s2)c2ccccc21	2.9µM*	?	2.3µM*	?	-66*
COc1ccc(-n2ncc(C(=O)NCc3ccco3)c2C2CCN(C(=O)OC(C)(C)C)CC2)cc1	nt	nt	i	i	nt
CCOC(=O)COc1ccc2nsnc2c1	-1%	-5%	i	?	9
CC(C)(C)OC(=O)N1C(=O)[C@](OC(=O)c2ccccc2)(c2ccc(F)cc2)c2ccccc21	nt	nt	i	?	44
CC(C)(C)c1cc(C(F)(F)F)n2ncc(-c3ccccc3)c2n1	-15%	?	i	i	35
Cc1c(C(=O)NCc2ccc(C(C)C)cc2)sc(=O)n1Cc1cccc(F)c1	nt	nt	i	i	-3
Cc1ccc(C)c(N2CCN(C(=O)C3CCCN(c4ncnc5c4nc4n5CCCCC4)C3)CC2)c1 (stereo not drawn)	21µM*	26%	?	?	?
Cc1nc2ccccc2cc1OCc1ccccc1	11%	1%	?	?	24
Cc1nc2cc(-c3cccc(F)c3)nn2c(C)c1CCC(=O)Nc1ccccc1C(N)=O	nt	nt	i	i	nt
CCCC(=O)Nc1cc(S(=O)(=O)N(CC)CC)ccc1Cl	2%	9%	i	i	-3
Cc1ccc(C(=O)NC(NC(=S)Nc2ccc(S(N)(=O)=O)cc2)C(Cl)(Cl)Cl)cc1 (stereo not drawn)	9%	2%	?	i	-76*
O=C(Nc1ccccc1)OCC1CCCO1 (stereo not drawn)	-2%	7%	i	i	6
O=C(O)c1ccccc1-c1ccccc1C(=O)Nc1ccccc1	1%	-7%	i	i	16
CC(=NNC(=S)N1CC2CCC(CC2)C1)c1cnccn1	?	?	?	?	-107*
CN1CCN(c2ccc([N+](=O)[O-])c(-n3nc(-c4ccccc4)c4ccccc4c3=O)c2)CC1	-1%	9%	?	13µM*	?
N#Cc1c(NC(=O)C2CCCO2)sc2c1CCCCCC2 (stereo not drawn)	?	?	i	18µM*	-2
CC(=O)c1sc(N/N=C2\CC3CCC2(C)C3(C)C)nc1C (stereo not drawn)	21µM*	-74%	i	?	9
CCOc1ccc(NC(=O)Cn2cc(S(=O)(=O)c3ccc(C)cc3)c(=O)c3cc(F)ccc32)cc1	nt	nt	i	i	nt
O=C(CN1C=NS(=O)(=O)c2ccc(C(F)(F)F)cc21)Nc1cccc(C(F)(F)F)c1	nt	nt	i	i	nt
O=C(COC(=O)Cc1ccsc1)Nc1cccc(F)c1	20%	?	i	?	25
CC(NC(=O)c1cc(F)c(F)cc1Cl)C1CC2CCC1C2 (stereo not drawn)	14%	-7%	i	i	2
O=C(CSc1nnc(-c2ccccc2Br)n1-c1ccccc1)c1ccc(F)cc1	nt	nt	?	18µM*	nt
